Experimental data: PubChem BioAssay (Tox21)
Records with an inconclusive call do not appear. Entries that show only a call come without a potency. Active and inactive are the calls of the source. Calls follow the shape of the full dose curve.

target: Acetylcholinesterase (Homo sapiens) (UniProt P22303); assay: Acetylcholinesterase (AChE) small molecule antagonists: fluorescence cell-based qHTS assay (AID 1347398); details: SH-SY5Y cells; Potency: AChE activity; outcome: AChE activity; series mostly up to 115 µM; also: nearly all actives have a fitted effect of over 50% in size
Sequence (P22303 whole entry, looked up): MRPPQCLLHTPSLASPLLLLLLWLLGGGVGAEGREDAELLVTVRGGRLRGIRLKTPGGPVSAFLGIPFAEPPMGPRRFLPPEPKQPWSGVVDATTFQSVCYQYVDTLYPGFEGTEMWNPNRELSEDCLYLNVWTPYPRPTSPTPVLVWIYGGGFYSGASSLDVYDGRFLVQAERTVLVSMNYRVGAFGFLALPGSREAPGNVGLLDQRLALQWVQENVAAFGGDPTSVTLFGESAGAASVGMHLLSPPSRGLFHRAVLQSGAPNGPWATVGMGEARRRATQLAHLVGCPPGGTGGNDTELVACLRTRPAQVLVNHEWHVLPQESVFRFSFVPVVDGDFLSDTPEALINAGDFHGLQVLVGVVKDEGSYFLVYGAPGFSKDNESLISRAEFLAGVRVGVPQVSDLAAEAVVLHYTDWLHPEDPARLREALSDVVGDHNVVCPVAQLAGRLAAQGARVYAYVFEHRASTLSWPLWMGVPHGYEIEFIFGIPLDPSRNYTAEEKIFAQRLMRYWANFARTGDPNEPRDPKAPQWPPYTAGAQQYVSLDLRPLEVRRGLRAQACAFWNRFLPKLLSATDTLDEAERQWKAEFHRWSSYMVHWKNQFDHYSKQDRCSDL
In short: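 Cellular AChE activity read as thiocholine from acetylthiocholine hydrolysis, detected by Thiolite Green fluorescence at 490/520 nm after 40 min at room temperature. Compounds were pre-incubated 30 min at 37 C on adherent SH-SY5Y cells.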

Row | Structure (SMILES) | activity change, negative = inhibition | Potency
1 | CN(C)c1ccc(/C=C/c2ccc([N+](=O)[O-])cc2)cc1 | 4.62% [at 10.5 µM] (inactive) | 
2 | CC(CC(C)(C)C)CC(C)(C)CC(C)(C)C (configuration not stated) |  | inactive
3 | COc1ccc(CCC(C)=O)cc1 |  | inactive
4 | CC1CCCNC1 (configuration not stated) |  | inactive
5 | c1ccc(Oc2ccccc2)cc1 |  | inactive
6 | CCCc1c2oc(C(=O)O)cc(=O)c2cc2c(=O)cc(C(=O)O)n(CC)c12 |  | inactive
7 | CCCCCCCCCCCCSC#N |  | inactive
8 | Cc1ccccc1C(OCCN(C)C)c1ccccc1 (configuration not stated) |  | inactive
9 | COC(=O)CCCC(=O)OC |  | inactive
10 | CC1(C)O[C@@H]2C[C@H]3[C@@H]4CCC5=CC(=O)C=C[C@]5(C)[C@H]4[C@@H](O)C[C@]3(C)[C@]2(C(=O)CO)O1 |  | inactive
11 | OCCc1ccccn1 |  | inactive
12 | Cc1cc(C(C)(C)C)c(O)c(C)c1CC1=NCCN1 |  | inactive
13 | O=C(O)CCCCCCCC(=O)O |  | inactive
14 | CCCCCCCCC(CCCCCC)C(=O)O (configuration not stated) |  | inactive
15 | C/C=C/C(=O)C1=C(C)CCCC1(C)C |  | inactive
16 | O=C1c2ccccc2C(=O)N1CO |  | inactive
17 | O=C(O)c1cc2ccccc2nc1C(=O)O |  | inactive
18 | Clc1nc2ccccc2s1 |  | inactive
19 | O=C(OCC1CO1)C1CCCCC1C(=O)OCC1CO1 (configuration not stated) |  | inactive
20 | C=CC(=O)NC(C)C |  | inactive
21 | SCCOCCOCCS |  | inactive
22 | CC(C)(C)c1ccc(S)cc1 |  | inactive
23 | CCCCCCCCS(=O)(=O)O |  | inactive
24 | O=c1cc[nH]c(=O)[nH]1 |  | inactive
25 | C=Cc1ccc(OC(C)=O)cc1 |  | inactive
26 | O=C(Cl)c1ccc(Cl)cc1Cl |  | inactive
27 | CC(=O)c1ccc(C)cc1 |  | inactive
